Assay outcomes from PubChem BioAssay.
MEKK2 WT-MEK5: raises or lowers MEK5 binding to wildtype human MEKK2 PB1 domain | AID 1531 | binding response (% of control), % at 10 µM | hit rate 1.1% among 290,000 | bead flow cytometry, Alexa488-MEK5 binding to MEKK2 WT; actives lie on both sides | Q9Y2U5; in the data active = binding response below about 67% or above about 130%
MEKK3 PB1 HTS: modulators (inhibitors or enhancers) of MEK5 binding to human MEKK3 PB1 domain; Q99759; bead-based flow cytometry, Alexa488-MEK5 binding to MEKK3; actives lie on both sides; 0 = blocked by unlabeled MEK5, 100 = vehicle; binding response (% of control), % at 10 µM; hit rate 1.4% among 290,000; AID 1529;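 active = binding response more than 3 SD above or below the average of its plate-row segment, actives on both sides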;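 also: Alexa488 bead fluorescence after subtracting the streptavidin-only scavenger bead signal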
GRK2 aptamer HTS: blocks RNA aptamer binding to human GRK2; P25098; bead flow cytometry, FAM-aptamer displacement from GRK2; inhibition of aptamer binding, % at 10 µM; hit rate 0.59% among 330,000; AID 488847;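 active = inhibition of aptamer binding above 40%, roughly 3 SD of noise, on plates passing a quality check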;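 also: median bead fluorescence of bound FAM aptamer so fluorescent compounds give negative values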
Target sequence (P25098 whole entry, looked up): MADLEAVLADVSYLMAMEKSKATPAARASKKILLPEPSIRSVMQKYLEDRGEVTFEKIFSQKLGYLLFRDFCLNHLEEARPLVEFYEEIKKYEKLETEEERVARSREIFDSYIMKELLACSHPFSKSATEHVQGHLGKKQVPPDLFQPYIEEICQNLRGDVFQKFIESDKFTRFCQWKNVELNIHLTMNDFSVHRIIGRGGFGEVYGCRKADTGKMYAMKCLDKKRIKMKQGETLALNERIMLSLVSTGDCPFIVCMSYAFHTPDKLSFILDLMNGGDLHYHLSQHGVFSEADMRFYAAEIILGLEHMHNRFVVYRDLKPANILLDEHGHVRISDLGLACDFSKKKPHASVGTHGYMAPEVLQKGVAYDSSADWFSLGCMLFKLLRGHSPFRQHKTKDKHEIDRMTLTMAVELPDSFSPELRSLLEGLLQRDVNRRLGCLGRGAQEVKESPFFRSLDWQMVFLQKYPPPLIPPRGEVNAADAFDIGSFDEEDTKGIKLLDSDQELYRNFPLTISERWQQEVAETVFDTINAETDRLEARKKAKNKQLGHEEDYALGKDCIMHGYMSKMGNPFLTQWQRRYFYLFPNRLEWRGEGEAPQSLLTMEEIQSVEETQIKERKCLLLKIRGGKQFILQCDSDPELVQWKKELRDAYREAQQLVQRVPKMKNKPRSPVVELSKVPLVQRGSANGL
MEKK2 mut-MEK5: signal of MEK5 binding to mutant human MEKK2 PB1 domain. bead flow cytometry, Alexa488-MEK5 binding to MEKK2 mutant. percent response, % at 10 µM. hit rate 0.35% among 290,000. AID 1530; in the data active = percent response above about 24%, passing the limit was not always enough
MEKK2wt confirm: raises or lowers MEK5 binding to wildtype human MEKK2, retest. binding response (% of control), % at 10 µM. AID 1892. hit rate 2.4% among 5,900. bead flow cytometry, Alexa488-MEK5 binding to MEKK2 WT; actives lie on both sides. shares compounds with MEKK3 PB1 HTS; in the data active = binding response below about 16% or above about 210%; inactive = in between
MEKK2mut-MEK5: signal of MEK5 binding to mutant human MEKK2, retest; shares compounds with MEKK3 PB1 HTS; bead flow cytometry, Alexa488-MEK5 binding to MEKK2 mutant; percent response, % at 10 µM; hit rate 2% among 5,900; in the data active = percent response mostly above about 71%, no sharp cut-off; inactive = mostly below about 38%;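 also: higher means compound restores mutant binding toward wildtype level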
MEKK3 confirm: MEKK3-MEK5 PB1 inhibition, single concentration confirmation | shares compounds with MEKK3 PB1 HTS | bead flow cytometry, Alexa488-MEK5 binding to MEKK3; hits give low values | binding response (% of control), % at 10 µM | hit rate 1.8% among 5,900;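 active = binding response below 72% of control, or above a set upper limit, though filed actives all read lower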;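 also: 100% = DMSO only wells and 0% = binding blocked by excess unlabeled MEK5; lower values mean stronger disruption of MEK5 binding to MEKK3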
An asterisk follows results filed as active; nt = not tested or not shown; [ ] = dose if it differs, or a comment. Only some compounds are listed: those with a hit (about 2.5% of all), similar ones and a draw of the others.

SMILES | MEKK2 WT-MEK5 | MEKK3 PB1 HTS | GRK2 aptamer HTS | MEKK2 mut-MEK5 | MEKK2wt confirm | MEKK2mut-MEK5 | MEKK3 confirm
O=C(CCC1CCCCC1)NCCN1C2=NC[C@@H](Cc3ccccc3)N2C[C@H]1Cc1ccc(O)cc1 | 149.0* | 113.0 | nt | 33.0 | 109.0 | 2.0 | 100.0
Cc1ccc(NC(=O)COc2ccccc2)cc1Cl | 109.0 | 108.0 | 1.0 | 16.0 | nt | nt | nt
CSc1nnc(-c2nnc(SC)n2-c2ccccc2)n1-c1ccccc1 | 35.0*[inhibitor] | 22.0*[inhibitor] | 4.0 | -33.0 | 96.0 | 0.0 | 101.0
COc1cc(N2CCCC2)ccc1C=O | 90.0 | 103.0 | 0.0 | -8.0 | nt | nt | nt
CN(C)CCN(C)Cc1c2ccccc2c(CN(C)CCN(C)C)c2ccccc12 | 128.0 | 111.0 | 23.0 | 24.0* | 156.0 | 43.0 | 106.0
Cc1ccc(NC(=O)c2ccc(C)cc2)cc1 | nt | nt | 4.0 | nt | nt | nt | nt
Cc1ccc(OCCn2c(=O)oc3ccc(C)cc32)cc1 | 98.0 | 94.0 | 0.0 | -10.0 | nt | nt | nt
COc1ccc([N+](=O)[O-])cc1NC(=O)COC(=O)Cc1cc(OC)c(OC)c(OC)c1 | 99.0 | 99.0 | 1.0 | -1.0 | nt | nt | nt
O=C(N/N=C\c1cccc(Cl)c1)c1n[nH]c2c1CCCC2 | 97.0 | 99.0 | 11.0 | -2.0 | nt | nt | nt
C[C@H](NC(=O)c1nc[nH]c1C(=O)N1CCN(c2ccccc2)CC1)C(=O)OC(C)(C)C | 92.0 | 79.0*[inhibitor] | 0.0 | -3.0 | 96.0 | -2.0 | 101.0
CCOc1ccc(-n2c(SCc3cc(=O)oc4cc(C)c(C(C)C)cc34)nnc2-c2cccnc2)cc1 | 102.0 | 128.0* | 8.0 | 0.0 | 107.0 | 5.0 | 107.0
CCC(=O)N(C)CCc1cc2c(c(OC)c1/C=N/NC(=O)[C@H]1C[C@@H]1c1ccccc1)OCO2 | 99.0 | 106.0 | 3.0 | 17.0 | nt | nt | nt
O=C(CC1N=C2c3ccccc3N=C(SCc3ccc(F)cc3)N2C1=O)NCc1ccco1 (stereo not drawn) | 2.0*[inhibitor] | 2.0*[inhibitor] | 3.0 | -16.0 | 100.0 | 0.0 | 105.0
CCN(CC)c1ccc(C2C(C(=O)OCCOC)=C(C)NC3=C2C(=O)CC(C)(C)C3)cc1 (stereo not drawn) | 104.0 | 102.0 | 0.0 | 3.0 | nt | nt | nt
O=C(CN(Cc1ccc(F)cc1)C(=O)c1ccco1)NCc1ccc(F)cc1 | 0.0*[inhibitor] | 0.0*[inhibitor] | 1.0 | -21.0 | 104.0 | 10.0 | 109.0
Cc1cccc(OCCCC(=O)NNC(=O)c2ccc(F)cc2)c1 | nt | nt | 0.0 | nt | nt | nt | nt
CC1CCCCN1CCNC(=O)c1ccc2c(=O)n(CCc3ccccc3)c(=O)[nH]c2c1 (stereo not drawn) | nt | nt | 0.0 | nt | nt | nt | nt
COC(=O)C1=CO[C@@H](OC2OC(CO)C(O)C(O)C2O)[C@@H]2[C@@H](C)[C@@H](O)C[C@H]12 (stereo partly drawn) | 108.0 | 106.0 | 0.0 | 2.0 | nt | nt | nt
COc1cc2nc(Nc3ccc(C)c(C)c3)nc(N)c2cc1OC | 159.0* | 112.0 | 0.0 | 28.0* | 159.0 | 39.0 | 104.0
COCCCN=C1NN=C(c2cc(C)n(-c3ccccc3F)c2C)CS1 | 112.0 | 103.0 | 2.0 | 7.0 | nt | nt | nt
COC(=O)c1cccc(NC(=O)CSCc2ccccc2)c1 | 100.0 | 101.0 | 2.0 | -2.0 | nt | nt | nt
CCOc1ncccc1C(=O)OCC(=O)c1ccc(C)c(C)c1 | 102.0 | 105.0 | 2.0 | -4.0 | nt | nt | nt
CCCC1=C(C(=O)OCC)C(c2ccc(OC)c(C)c2OC)C(C#N)=C(N)O1 (stereo not drawn) | 94.0 | 99.0 | 3.0 | -1.0 | nt | nt | nt
Cc1nn(CCO)c2c1C(=O)CCC2 | 116.0 | 128.0* | 0.0 | 12.0 | 106.0 | 3.0 | 105.0
CCOC(=O)C1CCN(C(=O)Nc2ccc3nc(-c4ccco4)c(-c4ccco4)nc3c2)CC1 | 77.0 | 89.0 | 38.0 | -8.0 | nt | nt | nt
SMILES | MEKK2 WT-MEK5 | MEKK3 PB1 HTS | GRK2 aptamer HTS | MEKK2 mut-MEK5 | MEKK2wt confirm | MEKK2mut-MEK5 | MEKK3 confirm
COc1ccc(C(=O)C[n+]2cccc3cc(C)ccc32)cc1 | nt | 97.0 | 3.0 | 241.0* | 104.0 | -5.0 | 99.0
Cc1cc2oc(=O)cc(CSc3nnc(-c4cccs4)o3)c2cc1C(C)C | 99.0 | 134.0* | 0.0 | 0.0 | 96.0 | -3.0 | 101.0
CC(C)(C)c1ccc(/C=C/C(=O)c2ccc(NC3=NCCCS3)cc2)cc1 | 139.0* | 109.0 | 0.0 | 32.0 | 149.0 | 21.0 | 105.0
Cc1ccc(NC(=O)CSc2nnc(-c3cccs3)o2)cc1S(=O)(=O)N1CCCCC1 | 105.0 | 135.0* | 1.0 | 0.0 | 99.0 | 4.0 | 105.0
COc1ccc(OC)c(NC(=S)NCCSc2ccc(C)cc2)c1 | 112.0 | 142.0* | 3.0 | 1.0 | 108.0 | 7.0 | 106.0
CC(C)(C)c1ccc(OCCC(=O)NCC(c2cccs2)N2CCOCC2)cc1 (stereo not drawn) | nt | nt | 2.0 | nt | nt | nt | nt
CCCOc1ccc(NC(=O)CC2C(=O)N(CC)C(=S)N2CCCN2CCN(Cc3ccccc3)CC2)cc1 (stereo not drawn) | 155.0* | 103.0 | 0.0 | 22.0 | 150.0 | 29.0 | 109.0
CCOC(=O)c1c(CSc2ccc(CC)cc2)oc2ccc(O)c(CN(C)C)c12 | 153.0* | 112.0 | 0.0 | 36.0* | 166.0 | 38.0 | 109.0
CCN(CCn1cccn1)C(=O)c1ccc(OC2CCN(C(=O)COC)CC2)cc1 | 101.0 | 103.0 | 2.0 | -2.0 | nt | nt | nt
O=S(=O)(N/N=C\c1cn(-c2ccccc2)nc1-c1ccccc1)c1ccccc1 | 119.0 | 126.0* | 0.0 | 11.0 | 103.0 | -1.0 | 108.0
CCN(CC)CCCNC(=O)c1cc2c(-c3cccc(OC)c3)nn(C)c2s1 | 120.0 | 101.0 | 0.0 | 13.0 | nt | nt | nt
COC(=O)c1c(NC(=O)CN(c2ccccc2)S(C)(=O)=O)sc2c1CCCC2 | 108.0 | 161.0* | 0.0 | 2.0 | 98.0 | -6.0 | 100.0
Fc1ccc(COc2ccc3ccccc3c2CNc2nn[nH]n2)cc1 | 96.0 | 101.0 | 0.0 | -3.0 | nt | nt | nt
CCOc1ccc(/C=C/C(=O)NCCc2ccc(OC)c(OC)c2)cc1 | 109.0 | 147.0* | 0.0 | 1.0 | 102.0 | -3.0 | 99.0
COC(=O)c1sccc1NC(=O)c1ccccc1[N+](=O)[O-] | 104.0 | 102.0 | 0.0 | -1.0 | nt | nt | nt
CN(C)CCN(C(=O)c1ccc2ccccc2c1)c1nc2ccc(F)cc2s1 | 115.0 | 105.0 | 0.0 | 9.0 | nt | nt | nt
CCN(CC)CCCNC(=O)c1[nH]c2ccccc2c1Sc1ccc(Cl)cc1 | 163.0* | 105.0 | 0.0 | 38.0* | 167.0 | 46.0 | 106.0
O=C1/C(=C/c2ccc([N+](=O)[O-])cc2)Oc2cc(O)ccc21 | 106.0 | 104.0 | 14.0 | 13.0 | nt | nt | nt
CCN(CC(=O)Nc1ccc(NC(C)=O)cc1)C(=O)C(c1ccccc1)c1ccccc1 | 105.0 | 131.0* | 0.0 | 0.0 | 88.0 | 3.0 | 96.0
CCSc1nc2sc3c(c2c(=O)[nH]1)CCCC3 | 94.0 | 96.0 | 0.0 | 3.0 | nt | nt | nt
Cc1cc(C)c2sc(N(CCCN(C)C)C(=O)COc3ccc(Cl)cc3)nc2c1 | 246.0* | 113.0 | 0.0 | 55.0* | 192.0 | 50.0 | 104.0
CSc1ccc2c(c1)C(N1CCN(C)CC1)Cc1ccccc1S2 (stereo not drawn) | 150.0* | 108.0 | 0.0 | 8.0 | 162.0 | 49.0 | 108.0
c1ccc2c(c1)CCN2CCN1CCc2ccccc21 | 99.0 | 98.0 | 3.0 | 2.0 | nt | nt | nt
